We go through 110 molecules from PubChem BioAssay AID1030 (National Center for Advancing Translational Sciences (NCATS), 2008).

SMILES strings stand for the structures. About 16,000 (7.3%) of roughly 220,000 compounds were called active. Not shown: some 25% with an inconclusive outcome. Calls come from the whole dose curve; as a rule, active = well fitted inhibition curve with a large enough effect (not every such curve was filed as active); inconclusive = small, poorly fitted or top-dose-only effect, or another doubt; inactive = no such curve, though single readings can be large or run the other way. The list comes from a sample in which actives are over-represented; it also holds similar structures and randomly drawn compounds. Entries that show only a call come without a potency.
Potency is the fitted concentration of half-maximal effect.

The experiment deals with Aldehyde dehydrogenase 1A1 (Homo sapiens) (UniProt P00352). In words: qHTS Assay for Inhibitors of Aldehyde Dehydrogenase 1 (ALDH1A1). To be noted: Purified ALDH1A1, NADH fluorescence, propionaldehyde substrate; series mostly up to 75.3 µM.
Chain of Aldehyde dehydrogenase 1A1 (Homo sapiens) (P00352 whole entry, looked up): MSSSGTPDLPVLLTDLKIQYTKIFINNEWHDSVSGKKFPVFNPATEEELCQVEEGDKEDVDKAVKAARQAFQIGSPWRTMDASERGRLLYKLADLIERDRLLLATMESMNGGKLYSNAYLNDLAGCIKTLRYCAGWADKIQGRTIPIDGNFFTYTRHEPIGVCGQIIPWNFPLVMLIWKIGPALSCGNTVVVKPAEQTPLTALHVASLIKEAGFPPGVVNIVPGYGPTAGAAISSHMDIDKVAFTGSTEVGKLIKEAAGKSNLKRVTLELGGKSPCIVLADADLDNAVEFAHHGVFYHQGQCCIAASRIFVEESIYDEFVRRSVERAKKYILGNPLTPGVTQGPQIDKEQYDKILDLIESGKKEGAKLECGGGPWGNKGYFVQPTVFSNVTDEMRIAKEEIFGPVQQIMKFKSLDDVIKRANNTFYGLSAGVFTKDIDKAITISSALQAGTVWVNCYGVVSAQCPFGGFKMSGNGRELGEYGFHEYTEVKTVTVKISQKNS
Consider `CC1=C(C(=O)N(C)C)C(c2ccccc2OC(F)F)NC(=O)N1` (stereo not given), for which the Potency result was “inactive”.

For `Cn1c(=O)c2c(nc(N/N=C/c3cccs3)n2Cc2ccc(Br)cc2)n(C)c1=O`, the Potency result is “inactive”.

As to `O=C(NCc1ccccc1)C1=C[C@H](C2CC2)C[C@H](OCc2ccc(CO)cc2)O1`, the Potency result is “inactive”.

Regarding `COc1ccc(C(=O)OCC(=O)NCC2CCCCC2)cc1S(=O)(=O)N1CCCc2ccccc21`, the Potency is 20 µM (active).

For the molecule `CC(=O)Nc1ccc(NC(=O)CSc2nnc(COc3ccccc3C)n2CC2CCCO2)cc1` (stereo not given), the Potency was 10 µM (active).

For the molecule `CCOc1ccc(CCNC(=O)C2=C(C)C(=O)OC23CCC(C)CC3)cc1OCC` (stereo not given), the Potency result was “inactive”.

Turning to `COC(=O)c1ccc(NC(=O)CSc2nnc(-c3ccncc3)n2C)cc1`, the Potency result is “inactive”.

In the case of `CC(NC(=O)c1ccc(N2CCNCC2)c([N+](=O)[O-])c1)C12CC3CC(CC(C3)C1)C2` (stereo not given), the Potency entry is “inactive”.

`C/C=C1\C2C=C(C)CC1(N)c1ccc(=O)[nH]c1C2` (stereo not given): the Potency result was “inactive”.

In the case of `O=C(NCc1ccco1)C1CCCN(S(=O)(=O)c2ccccc2)C1` (stereo not given), the Potency result is “inactive”.

For the molecule `CCc1ccc(NC(=O)Nc2ccncc2)cc1`, the Potency result was “inactive”.

As for `Cc1ccc(N(C(=O)Cc2cccs2)C2C=CS(=O)(=O)C2)cc1Cl` (stereo not given), the Potency entry was “inactive”.

Turning to `Cc1ccc(NC(=O)c2oc3ccccc3c2C)c([N+](=O)[O-])c1`, the Potency entry was “inactive”.

With `Cc1cccc(COc2ccccc2/C=N/Nc2ccc([N+](=O)[O-])cc2)c1`, the Potency result is “inactive”.

Regarding `Cc1ccnc(NS(=O)(=O)c2ccc(NC(=O)c3ccc(S(=O)(=O)N4CCOCC4)cc3)cc2)n1`, the Potency entry is “inactive”.

For the molecule `Fc1ccc(NC(=S)N2CCc3[nH]c4ccccc4c3C2)cc1`, the Potency entry was “inactive”.

As for `CCOC(=O)N1CCN(Cc2nc3c(c(=O)n(C)c(=O)n3C)n2Cc2ccccc2)CC1`, the Potency was 0.126 µM (active).

As for `CN(C)S(=O)(=O)c1cccc(C(=O)Nc2cccnc2)c1`, the Potency entry was “inactive”.

For the molecule `CCOc1ccccc1N=C1NC(=O)CS1`, the Potency result was “inactive”.

In the case of `Cc1cc([N+](=O)[O-])nn1Cc1ccc(F)cc1`, the Potency entry is “inactive”.

Turning to `O=[N+]([O-])c1cc(Cl)cc(/C=N/NC(=S)Nc2cc(S(=O)(=O)N3CCOCC3)ccc2Cl)c1O`, the Potency is 0.178 µM (active).

Turning to `CCCn1c(=O)c2ccccc2n2c(SCC(=O)/C(C#N)=C(\C)N)nnc12`, the Potency entry was “inactive”.

Take `O=c1c2cc3c(=O)n(CC4CCCO4)c(=O)c3cc2c(=O)n1CC1CCCO1` (stereo not given): the Potency is 0.316 µM (active).

For the molecule `CC(=O)/C(C)=N/O`, the Potency result was “inactive”.

On to `CCOc1ccc(-c2n[nH]c(C)c2-c2ccccn2)c(O)c1`, for which the Potency result was “inactive”.

Consider `CCc1ccc(CN(C)Cc2nc(Cc3ccccc3)no2)nc1`, for which the Potency result was “inactive”.

For `COc1ccc(NC(=O)CSc2nc(C)cs2)cc1`, the Potency result is “inactive”.

As for `CCOc1cc(C(=S)N2CCOCC2)ccc1O`, the Potency is 8.91 µM (active).

As for `N#CC1=C(SCc2ccc(C#N)cc2)N=C(N)C(c2nc(-c3ccccc3)cs2)C12CCCCC2` (stereo not given), the Potency entry is “inactive”.

On to `COc1cc2nc(CN(C)Cc3ccc(F)cc3)[nH]c(=O)c2cc1OC`, for which the Potency result is “inactive”.

For `COc1ccc(Cc2nnc(NC(=O)c3cc(OC)c(OC)c(OC)c3)s2)cc1OC`, the Potency entry was “inactive”.

Consider `Cc1cc2c(cc1C)NC(c1ccccn1)C1=C(CC(C)(C)CC1=O)N2` (stereo not given), for which the Potency was 14.1 µM (active).

Consider `CCOC(=O)CN1C(=O)N[C@@H](c2ccc(Br)cc2)C(C(C)=O)=C1C`, for which the Potency result was “inactive”.

Take `O=C(NC(=O)c1cc(OCC(F)(F)F)ccc1OCC(F)(F)F)Nc1ccccc1`: the Potency entry was “inactive”.

With `Cc1cc(C)n(Cc2cnc(N3CCOCC3)s2)n1`, the Potency result is “inactive”.

Regarding `CCn1c2ccccc2c2cc(NC(=O)CNC)ccc21`, the Potency was 25.1 µM (active).

Consider `COC(=O)c1nc(NC(=O)c2ccc(F)cc2)n[nH]1`, for which the Potency entry is “inactive”.

`COc1cc(C)c(S(=O)(=O)N2CCOCC2)c(C)c1C`: the Potency result is “inactive”.

On to `CCC(C)(C)NC(=O)C(c1cccc(OC)c1OC)N(CC(C)C)C(=O)CCC(=O)Nc1cc(C)on1` (stereo not given), for which the Potency entry was “inactive”.

With `Cc1ccc(COc2ccc(/C=N/NC(=O)CN3CCCCC3)cc2)cc1`, the Potency result is “inactive”.

Turning to `CC(C)Cc1nc(Cl)c(C#N)c2c1CCC2`, the Potency result is “inactive”.

As for `CN(C(=O)CSc1nnc(-c2c[nH]c3ccccc23)o1)C1CCS(=O)(=O)C1` (stereo not given), the Potency result is “inactive”.

In the case of `CCC1=C/C(=C\c2ccc3c(c2)OCO3)C(=O)S1`, the Potency was 28.2 µM (active).

Take `CCCN(Cc1cc2cccc(C)c2[nH]c1=O)S(C)(=O)=O`: the Potency entry is “inactive”.

Take `CC1CCN(S(=O)(=O)c2ccc3ncn(CC(=O)N(C)C4CCCCC4)c(=O)c3c2)CC1`: the Potency entry is “inactive”.

`O=c1cc(N2CCCCC2)c(-c2ccccc2)nn1Cc1cccc(F)c1`: the Potency entry was “inactive”.

In the case of `COc1ccc(C/C(N)=N/OC(=O)c2ccco2)cc1OC`, the Potency entry was “inactive”.

Consider `O=C(Nc1ccc2c(c1)C(=O)OC2)Nc1cccc2ccccc12`, for which the Potency entry was “inactive”.

On to `CCNC(=O)CC1C(=O)N(c2ccc(F)cc2)C(=O)N1CCc1sccc1C` (stereo not given), for which the Potency entry is “inactive”.

Turning to `COC(=O)CCNc1ccc2c(c1)OCCO2`, the Potency entry was “inactive”.

As to `O=C1c2ccccc2C(=O)N1CCC(O)C[N+](=O)[O-]` (stereo not given), the Potency was 22.4 µM (active).

In the case of `CCc1nnc(NC(=O)CSc2nc3ccccc3c(=O)n2CCCOC)s1`, the Potency result was “inactive”.

For the molecule `Cn1sc(=O)c2cc(S(=O)(=O)NC3CC3)ccc21`, the Potency is 0.501 µM (active).

Take `CCOC(=O)C(NC(C)=O)C(=O)Nc1ccc(OC)cc1` (stereo not given): the Potency entry is “inactive”.

As for `COCCN(C(=O)c1ccccc1F)c1c(N)n(Cc2ccccc2)c(=O)[nH]c1=O`, the Potency entry was “inactive”.

With `Cc1ccc(NC(=O)CN2CCC(C(N)=O)CC2)cc1[N+](=O)[O-]`, the Potency entry was “inactive”.

In the case of `COc1ccc2c(c1)O[C@@H](c1ccc3c(c1)OCO3)[C@H](OC(=O)NCCc1ccc(OC)c(OC)c1)C2=O`, the Potency result is “inactive”.

Consider `Nc1nnc(SCC(=O)Nc2ccc3nc(SCC(=O)Nc4ccccc4)sc3c2)s1`, for which the Potency result is “inactive”.

For the molecule `CCOC(=O)c1sc2nc(C)nc(Nc3ccc(OC)c(OC)c3)c2c1C`, the Potency entry was “inactive”.

For `Cc1ccc(C(=O)NCCNC(=O)c2ccccc2)cc1`, the Potency result is “inactive”.

With `Cn1cccc1/C=C1\SC(=O)N(CC(=O)Nc2ccc(F)cc2)C1=O`, the Potency result is “inactive”.

Consider `Cc1nc2ccccc2c2oc(C(=O)NCCCN3CCC(C)CC3)cc12`, for which the Potency entry was “inactive”.

For the molecule `CC(C)N(C(=O)Cn1cc(SCC(=O)N2CCCC2)c2ccccc21)C(C)C`, the Potency entry was “inactive”.

With `CCn1c(O)c(N=NC(=O)c2cccc(S(=O)(=O)N3CCCCC3)c2)c2ccccc21`, the Potency entry is “inactive”.

`O=C(Oc1ccccc1)Oc1ccc2c(c1)oc(=O)c1ccccc12`: the Potency was 17.8 µM (active).

Regarding `COc1cccc(NC(=O)c2nn(C34CC5CC(CC(C5)C3)C4)cc2[N+](=O)[O-])c1`, the Potency is 0.224 µM (active).

Regarding `CCCCn1nc(C(=O)OCC(=O)Nc2sccc2C(N)=O)c2ccccc2c1=O`, the Potency entry was “inactive”.

As for `O=S(=O)(NN=C1CCCCCCC1)c1ccc(Br)cc1`, the Potency was 11.2 µM (active).

On to `CCCCCCCC1(C)NC(=O)N(CC(=O)Nc2cc(C)on2)C1=O` (stereo not given), for which the Potency result was “inactive”.

Take `CC1CCN(C(=S)c2ccc(-c3ccc(Cl)cc3Cl)o2)CC1`: the Potency is 28.2 µM (active).

For `Cc1cccc(C)c1NC(=O)C1(N(C(=O)c2ccccn2)c2ccc(O)cc2)CCCCC1`, the Potency result is “inactive”.

As to `Clc1ccc(CSc2nnc3c(n2)[nH]c2ccccc23)cc1`, the Potency entry was “inactive”.

With `CC(O)[C@@H](N)C(=O)O` (stereo not given in full), the Potency result was “inactive”.

Consider `COCCNC(=O)NC(=O)COC(=O)C1(c2ccc(Cl)cc2)CC1`, for which the Potency entry was “inactive”.

As to `O=C(c1cccc([N+](=O)[O-])c1)N1CCN(C(=O)c2ccco2)CC1`, the Potency entry is “inactive”.

Take `CCOc1ccc(S(=O)(=O)N(CC(=O)NCC(F)(F)F)Cc2ccco2)cc1`: the Potency entry is “inactive”.

With `COc1ccc(OC)c(-n2c(=S)[nH]c3cc(C(=O)N4CCCCC4)ccc3c2=O)c1`, the Potency result is “inactive”.

In the case of `Cc1ccc(CN(C)CC(=O)Nc2cccc([N+](=O)[O-])c2)o1`, the Potency result is “inactive”.

Consider `CN(C)C(CNC(=O)c1ccc(S(=O)(=O)NCc2ccco2)cc1)c1ccccc1` (stereo not given), for which the Potency entry was “inactive”.

As to `CCOC(=O)C1CCCN(C(=O)/C=C/c2ccc(OC)cc2)C1` (stereo not given), the Potency was 22.4 µM (active).

As to `COC(=O)c1ccc(/C=N/OCC(=O)Nc2cc(F)ccc2F)cc1`, the Potency entry was “inactive”.

As for `O=C(NCc1ccc(F)cc1)C(c1ccccc1)N(C(=O)c1csnn1)C1CC1` (stereo not given), the Potency result is “inactive”.

Regarding `NC(=O)c1nnsc1-c1ccc(-c2snnc2C(N)=O)cc1`, the Potency result was “inactive”.

Regarding `CC(C)(C)C1C/C(=C/c2ccco2)C(=O)/C(=C/c2ccco2)C1` (stereo not given), the Potency was 7.94 µM (active).

In the case of `Cc1cccc(C)c1NC(=O)c1ccc(CN2CCc3ccccc3C2)cc1`, the Potency result is “inactive”.

Regarding `N#Cc1cccc(Nc2c3c(nc4ccccc24)CCCC3)c1`, the Potency entry was “inactive”.

For the molecule `Cc1c(C(=O)N2CCOCC2)[nH]c2ccc(OCc3ccccc3)cc12`, the Potency entry is “inactive”.

With `CC1CC(C)CN(C(=O)CSc2nnc(CSc3ncccn3)n2C)C1` (stereo not given), the Potency result was “inactive”.

In the case of `CCN1C(=O)N[C@@H](c2ccccc2)[C@H](C(C)=O)[C@H]1C`, the activity, negative = inhibition was 7.43% [at 13.5 µM] (inactive).

Consider `COc1ccc(CC2(CO)CCN(Cc3cnn(C)c3)CC2)cc1`, for which the Potency result was “inactive”.

For the molecule `COC(=O)c1cccc([N+](=O)[O-])c1CS(=O)(=O)c1ccc(C)cc1`, the Potency result was “inactive”.

In the case of `O=C(Nc1ccncc1)c1ccccc1[N+](=O)[O-]`, the Potency result was “inactive”.

For the molecule `O=C(CSc1nnc(-c2ccncc2)n1C1CCCCC1)Nc1ccccc1`, the Potency entry was “inactive”.

Consider `COc1ccccc1C(=O)NNC(=O)c1ccc(NC(=O)c2ccccc2)cc1`, for which the Potency entry is “inactive”.

For the molecule `Cc1ccc(-n2c(Cc3cccs3)nnc2SCC(=O)OC(C)C)cc1`, the Potency is 5.62 µM (active).

Turning to `CCC1(CC)Cc2ccccc2-c2nc3ccccc3c(=O)n21`, the Potency is 15.8 µM (active).

Take `O=C(Nc1ccc2c(c1)CCC2)c1ccc(Br)s1`: the Potency entry was “inactive”.

As for `Cc1ccnc(SCCn2c(Br)nc3c2c(=O)[nH]c(=O)n3C)n1`, the Potency entry is “inactive”.

As for `CCC1(C)Cc2c(sc3[nH]c(=S)n(Cc4ccccc4)c(=O)c23)CO1` (stereo not given), the Potency result was “inactive”.

As for `CCOCCCNC(=S)N1CCC(NC(=O)C2CCCCC2)CC1`, the Potency result was “inactive”.

Take `C/C(=C\c1ccco1)C1Nc2cccc3cccc(c23)N1`: the Potency was 10 µM (active).

As to `CC(=O)Nc1sc2c(c1C(c1cccc(F)c1)N1CCN(CCO)CC1)CCCC2` (stereo not given), the Potency result was “inactive”.

Consider `COc1ccc(CCn2ccc(O)c(Cc3ccc(Cl)cc3Cl)c2=O)cc1OC`, for which the Potency result is “inactive”.

In the case of `CC(=O)Oc1cccc(N2C(=O)C3CC=C(Cl)CC3C2=O)c1` (stereo not given), the Potency result was “inactive”.

Take `CCCCCCCC/C=C\CCCCCCCC(=O)NCC(=O)O`: the Potency result is “inactive”.

As to `CCn1cc(C(=O)Nc2cc(C)ccc2C)c(=O)c2ccc(C)nc21`, the Potency entry is “inactive”.

In the case of `O=C(NCCN1CCOCC1)Nc1cccc(Cl)c1`, the Potency result was “inactive”.

On to `O=C(NNc1cc(Cl)ccc1Cl)c1cccnc1Cl`, for which the Potency entry is “inactive”.

On to `CC(C)(C)C(=O)CCN1C(=O)C2(OCCO2)c2ccccc21`, for which the Potency entry was “inactive”.

In the case of `O=C(/C=C/c1cn(-c2ccccc2)nc1-c1ccc2c(c1)OCCO2)NCCCN1CCOCC1`, the Potency entry is “inactive”.
